Laboratory results reported in PubChem BioAssay (NCI).
About 83,000 compounds went through this panel and 20% of them were active in at least one assay; those are over-represented in the sample as a whole.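 The endpoint reported here, percent growth, reads 100 for growth as untreated, 0 for no net growth and -100 for all cells dead.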 A number with no mark means an inactive call. The source made the active and inactive calls. The calls were made as follows: active = growth percent below 10; inactive = the rest.

Columns and labels:
Assay in all cases: NCI-60 one-dose screen, 48 h (100 = growth as untreated, 0 = no growth, -100 = all killed)
Conditions in all cases: 10 µM unless noted
HT29 colon = tested on: HT29 colon
SNB-75 CNS = tested on: SNB-75 CNS
SNB-19 CNS = tested on: SNB-19 CNS
U251 CNS = tested on: U251 CNS
PC-3 prostate = tested on: PC-3 prostate
LOX IMVI melanoma = tested on: LOX IMVI melanoma
SK-MEL-28 melanoma = tested on: SK-MEL-28 melanoma
SK-MEL-2 melanoma = tested on: SK-MEL-2 melanoma
EKVX NSCLC = tested on: EKVX NSCLC
SN12C renal = tested on: SN12C renal
UO-31 renal = tested on: UO-31 renal
TK-10 renal = tested on: TK-10 renal
A498 renal = tested on: A498 renal
CCRF-CEM leukemia = tested on: CCRF-CEM leukemia
MOLT-4 leukemia = tested on: MOLT-4 leukemia
UACC-62 melanoma = tested on: UACC-62 melanoma
ACHN renal = tested on: ACHN renal
CAKI-1 renal = tested on: CAKI-1 renal
SK-MEL-5 melanoma = tested on: SK-MEL-5 melanoma

SMILES | growth (HT29 colon) | growth (SNB-75 CNS) | growth (SNB-19 CNS) | growth (U251 CNS) | growth (PC-3 prostate) | growth (LOX IMVI melanoma) | growth (SK-MEL-28 melanoma) | growth (SK-MEL-2 melanoma) | growth (EKVX NSCLC) | growth (SN12C renal) | growth (UO-31 renal) | growth (TK-10 renal) | growth (A498 renal) | growth (CCRF-CEM leukemia) | growth (MOLT-4 leukemia) | growth (UACC-62 melanoma) | growth (ACHN renal) | growth (CAKI-1 renal) [%] | growth (SK-MEL-5 melanoma)
COc1ccc2nc3cc(Cl)ccc3c(NCCNc3c4ccc(Cl)cc4nc4ccc(OC)cc34)c2c1 | -65.7% (active) | -86.8% (active) | -87.7% (active) | -84% (active) | -63% (active) | -84.9% (active) | -86.4% (active) | -73.1% (active) | -83.5% (active) | -89.6% (active) | -90.3% (active) | -92.7% (active) | 22.2% | -10.9% (active) | -76% (active) |  |  |  | 
O=C(Nc1ccc(F)cc1)ON=C1CCCCC1 | 103% [100 µM] | 85% [100 µM] | 94% [100 µM] | 102% [100 µM] | 89.5% [100 µM] | 88.2% [100 µM] | 108% [100 µM] | 102% [100 µM] | 111% [100 µM] | 100% [100 µM] | 92.2% [100 µM] | 101% [100 µM] | 95.2% [100 µM] | 97.2% [100 µM] |  | 54.5% [100 µM] | 97.9% [100 µM] |  | 
O=C1C2=C(Nc3cc([N+](=O)[O-])ccc3N2)OC1c1c2ccccc2cc2ccccc12 (stereo not drawn) | 51.4% | 52.4% | 40.2% | 31.4% | 20.5% | 38.1% | 77.5% | 87.4% | 43.6% | 30.6% |  | 73.5% | 104% | 9.72% (active) | 8.22% (active) | 44.6% |  | 53.1 | 
C1=C(c2ccccc2)C(c2ccc(OCCN3CCCCC3)cc2)Oc2ccccc21 (stereo not drawn) | 1.98% (active) | 56.5% | 53.7% | 38.2% | 60.6% | -76.9% (active) | -51.2% (active) | 77.3% | 69.1% | 55.3% | 56.7% | 74.9% | 94% | 37.5% | 47.1% | -41% (active) |  |  | -95.5% (active)
NC1=CC(=O)c2ccccc2C1=O | 94.7% | 89.2% | 96.3% | 66.7% | 55.6% | 24.5% | 103% | 88.6% | 95% | 85.5% | 71.1% | 125% | 90% | 85.4% | 94.3% | 60.8% | 79.9% | 91.9 | 22.9%
CCN1/C(=C\c2cc[n+](CC)c3ccccc23)C=Cc2ccccc21 | 8.56% (active) | 14.3% | 17.1% | 17% | 11.4% | 4.04% (active) | 3% (active) | 0.604% (active) | 15.8% | 8.57% (active) | 11.4% | 22.3% | -20.2% (active) | 28.1% | 13.2% | -21.4% (active) | 15.2% | 53.9 | -74.4% (active)
CC1(C)CC([P+](c2ccccc2)(c2ccccc2)c2ccccc2)=NN1 | 24.9% | 34.3% | 44.5% | 25.5% | 29.1% | 43.1% | 67.9% | -19.2% (active) | 67.4% | 30.4% |  | 56.4% | 92% | 41.3% | 21% | 32.2% | 88.1% | 90.1 | 12.4%
C[N+](C)=c1ccc2nc3c(cc(NCCCNc4cc5oc6cc(=[N+](C)C)ccc-6nc5c5ccccc45)c4ccccc43)oc-2c1 | -32.5% (active) | 39.6% | -24.6% (active) | -20.1% (active) | 6.83% (active) | -45.5% (active) | 64.8% | 90.4% | 45.6% | -25.5% (active) | 45.1% | 115% | 109% | 11.3% | 5.25% (active) | 43.3% | 25.3% | 53.8 | 
Oc1c(Br)c(Br)c(O)c(Br)c1Br | 129% | 120% | 106% | 114% | 105% | 90.9% | 92.8% | 104% | 112% | 113% | -80.4% (active) | 42.6% | 127% | 15.8% | 42.6% | 93.3% |  | 92.5 | 102%
O=C1c2ccccc2C(=O)N1c1ccccc1 | 104% | 89.2% | 105% | 93.1% | 101% | 104% | 115% | 128% | 93% | 97.2% |  | 117% | 109% | 114% |  | 92% | 99.5% | 81.3 | 105%
Cc1ccc(N=C=C(c2ccccc2)c2ccccc2)cc1 | 97.6% | 78.1% | 85.2% | 81.5% | 66.9% | 5.05% (active) | 106% | 97.5% | 90.6% | 79.2% | 80.3% | 112% | 126% | 1.63% (active) | -1.03% (active) | 84.6% | 102% |  | 89.3%
CC1OC2CC(=O)OC2C2=C1C(=O)c1c(O)cccc1C2=O (stereo not drawn) | -51.8% (active) | -100% (active) | 15.9% | -44.8% (active) | -35.3% (active) | -91.6% (active) | -93.5% (active) | -61.2% (active) | -53.3% (active) | -94.9% (active) | -90.7% (active) | -96.2% (active) |  | 0.534% (active) | -7.62% (active) | -89.4% (active) | -97.4% (active) |  | -100% (active)
